Screening results from PubChem BioAssay.
IL-1B inflam inh: inflammasome signaling inhibition, IL-1 beta readout; activity change, % at 57.5 µM; THP-1 LPS/ATP IL-1B secretion, AlphaLISA, 16 h; stronger effect = lower value; actives 4.7% (n = 360,000); in the data active = activity change below about -50%; inconclusive = mostly about -30% to -49%; note: % is set by controls: 0 for no effect and ±100 for the full control effect
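Secreted IL-1B measured by AlphaLISA bead assay after 16 h compound exposure of THP-1 cells; compounds (final up to 57.5 uM) added 1 h before LPS (250 ng/mL) and ATP (1.25 mM) stimulation; lower signal means less secretion.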
DT40 TDP1 CPT: growth inhibition of DT40 Tdp1-/-;hTDP1 cells with camptothecin (screen for TDP1 inhibitors). actives 12% (n = 420,000). chicken DT40 Tdp1-/-;hTDP1 cells + 20 nM CPT, ATP luminescence, 48 h. Potency, µM (top dose mostly 46.2 µM), inactives show top-dose activity change, negative = growth inhibition, most hits filed as inhibitors; note: potency is the fitted concentration of half-maximal effect; % is set by controls: 0 for no effect and ±100 for the full control effect; nearly all actives have a fitted effect of over 55% in size
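Chicken DT40 Tdp1-/- cells complemented with human TDP1, 400 cells/well, exposed to compounds plus 20 nM camptothecin for at least 48 h at 37 C; viability read as ATP content by CellTiter-Glo luminescence.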
HepG2 viability: kills HepG2 cells in TGF-b inhibitor counter-screen. actives 0.76% (n = 410,000). Potency, µM (doses to about 46.1 µM), inactives show at the top dose activity change, negative = cytotoxicity, usual class: cytotoxic. HepG2 CAGA-GFP viability, ATP luminescence, 18 h; note: potency is the fitted concentration of half-maximal effect
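HepG2 CAGA-GFP cells (1000/well, DMEM with 1% FBS) received compound, then TGF-beta at 500 pg/mL final, and were incubated 18 hours at 37 degrees C. Viability was read by CellTiter-Glo luminescence. Media-only wells were set as complete cell-killing and DMSO as no toxicity.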
TGFb SMAD3 inh: blocks TGF-b signaling. HepG2 CAGA-GFP TGF-b/SMAD3 reporter, GFP fluorescence, 18 h; TGF-beta stimulated, 500 pg/mL final. Potency, µM (series often up to 46.1 µM), for inactives: at the highest dose activity, negative = inhibition, actives largely listed as inhibitors. actives 1.2% (n = 410,000); note: potency is the fitted concentration of half-maximal effect; % is set by controls: 0 for no effect and ±100 for the full control effect; nearly all actives have a fitted effect of over 65% in size
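Read-out: total well GFP (ex488/em500-530) summed from mean per-cell fluorescence. Cells: HEPG2 CAGA-GFP, 1% FBS DMEM, 18 h at 37 degrees C with 500 pg/mL final TGF-beta. Unstimulated wells served as the full-inhibition control; stimulated DMSO wells = 0%.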
DT40 TDP1 no CPT: qHTS for Inhibitors of human tyrosyl-DNA phosphodiesterase 1 (TDP1): qHTS in cells in absence of CPT | AID 686978, 2013 | actives 15% (n = 420,000) | Potency, µM (top dose mostly 46.2 µM), inactives show at the top dose activity change, negative = growth inhibition, hits mostly inhibitors | DT40 Tdp1-/- hTDP1 cells, no CPT, ATP luminescence, 48 h; note: potency is the fitted concentration of half-maximal effect; % is set by controls: 0 for no effect and ±100 for the full control effect; nearly all actives have a fitted effect of over 55% in size
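Readout: luminescence from CellTiter-Glo after 30 min in the dark at RT. Cells: DT40 Tdp1-/- with stable hTDP1, 400/well. Exposure: compounds alone, ≥48 hr, 37 °C.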
TDP1 block: TDP1 (human) enzyme inhibition. recombinant TDP1, AlphaScreen DNA substrate cleavage. Potency, µM (top dose mostly 130 µM), for inactives: at the top dose activity change, negative = inhibition, most hits filed as inhibitors. actives 0.28% (n = 350,000). AID 485290; note: potency is the fitted concentration of half-maximal effect; % is set by controls: 0 for no effect and ±100 for the full control effect; nearly all actives have a fitted effect of over 40% in size
Target sequence (Q9NUW8 whole entry, looked up): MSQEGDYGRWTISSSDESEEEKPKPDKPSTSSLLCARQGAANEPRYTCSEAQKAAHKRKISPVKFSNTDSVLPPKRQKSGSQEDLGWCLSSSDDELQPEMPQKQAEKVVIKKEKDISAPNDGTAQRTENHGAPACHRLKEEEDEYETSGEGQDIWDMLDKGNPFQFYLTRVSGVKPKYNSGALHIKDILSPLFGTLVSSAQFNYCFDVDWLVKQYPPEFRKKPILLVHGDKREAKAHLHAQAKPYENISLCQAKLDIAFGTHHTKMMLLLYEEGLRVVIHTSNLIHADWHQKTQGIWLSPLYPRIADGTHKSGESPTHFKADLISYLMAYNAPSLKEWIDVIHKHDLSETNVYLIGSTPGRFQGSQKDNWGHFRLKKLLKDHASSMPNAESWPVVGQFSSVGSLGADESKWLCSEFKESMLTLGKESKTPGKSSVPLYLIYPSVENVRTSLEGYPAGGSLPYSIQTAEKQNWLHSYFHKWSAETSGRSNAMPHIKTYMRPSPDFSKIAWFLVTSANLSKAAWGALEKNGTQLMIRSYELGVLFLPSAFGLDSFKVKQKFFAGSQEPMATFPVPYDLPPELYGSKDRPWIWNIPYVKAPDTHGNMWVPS
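Signal: AlphaScreen proximity between streptavidin donor and anti-FITC acceptor beads on intact substrate. Reaction: Tdp1 1 nM, substrate 15 nM final, 5 min RT after 15 min compound preincubation.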
Starred values were filed as active, the others as inactive; ? = inconclusive; · = no result shown; ! = a repeat was not active; [ ] = another dose, or the depositor's remark. Shown are actives, neighbours in structure and some others; about 19% of the full set was active somewhere. Unless noted, calls come from the whole dose curve; as a rule, active = well fitted curve in the direction sought with a large enough effect; inconclusive = small, poorly fitted or top-dose-only effect, or another doubt; inactive = no such curve, though single readings can be large; an effect the other way counts as inactive or inconclusive.

SMILES	IL-1B inflam inh	DT40 TDP1 CPT	HepG2 viability	TGFb SMAD3 inh	DT40 TDP1 no CPT	TDP1 block
COc1c(C)cc(C(=O)C2CCCN(C3CCOCC3)C2)cc1C (stereo not drawn)	34	-16%	-4%	-12%	-11%	5%
CC1C(=O)OC2C(O)C34C5OC(=O)[C@@]3(OC3OC(=O)[C@H](O)[C@]34C(C(C)(C)C)C5O)[C@]12O (stereo partly drawn)	·	16%	·	·	5%	7%[56.1 µM]
Clc1ccc(-c2csc3ncnc(Sc4nnnn4C4CC4)c23)cc1	·	5µM*	-99%	?	3.2µM*	·
O=C(O)c1cccc(Cl)c1	·	·	·	·	·	6%
C=C(CO)CC1CC(O)[C@]2(C)OC3CC4OC5C[C@]6(C)O[C@]7(C)CCC8OC9C[C@]%10(C)OC%11C(C)=CC(=O)OC%11CC%10OC9C[C@@H](C)C8OC7CC6O[C@]5(C)C/C=C\C4OC3CC2O1 (stereo partly drawn)	-26	23µM*	0%	1%	16µM*	1%
CN1CCc2nc(SCc3ccccc3Br)c(C#N)cc2C1	-17	?	-27%	?	18µM*	-3%
CC1(C)S[C@H]2[C@@H](N)C(=O)N2[C@H]1C(=O)O	·	0%	·	·	-14%	16%[56.1 µM]
O=C(NN=Cc1ccc(N(CCCl)CCCl)cc1)c1cc(=O)[nH]c(=O)[nH]1	10	?	8%	11%	?	·
O=[N+]([O-])c1cccc2ccccc12	·	·	·	·	·	10%
C[C@]12CCC(=O)C=C1C=CC1C2CC[C@@]2(C)C1CC[C@@H]2O (stereo partly drawn)	14	?	-2%	1%	-27%	·
O=C(NCCc1ccccc1)c1ccc(CSc2nc3cccnc3n2Cc2ccc(F)cc2)cc1	·	?	-28%	-28%	15µM*	-2%
COC(=O)C1=C(c2cc3ccccc3o2)C[C@@H]2CC[C@H]1N2C(=O)NCCO	-8	-12%	0%	6%	-26%	·
CCCOP(=O)(OCCC)C(Nc1cccc(C(F)(F)F)c1)c1ccc(C)cc1 (stereo not drawn)	-2	?	-17%	?	23µM*	1%
O=c1[nH]c2ccccc2n1C1CCN(C(c2ccnc3ccccc23)c2nnnn2-c2ccc3c(c2)OCCO3)CC1 (stereo not drawn)	?	5.2µM*	5%	?	9.2µM*	·
CC(C)[N+](C)(CCC(C(N)=O)(c1ccccc1)c1ccccc1)C(C)C	8	7.3µM*!	6%	-11%	9.2µM*!	-8%[56.1 µM]
COc1ccccc1C(=O)Nc1nnc(-c2ccc(Cl)cc2)o1	-14	-22%	-23%	0%	?	·
CCOC(=O)C1C(=O)NC2(C)CC1c1cc(OC)ccc1O2 (stereo not drawn)	-2	-5%	-2%	1%	-11%	1%
CCC1OC2(C)C(O)C(/C=C/C=C/C=C/c3oc(=O)cc(OC)c3C)OC1(C)C2OC(C)=O (stereo not drawn)	·	·	·	·	·	13%
CCCN1CCO[C@@H]2c3cc(O)ccc3OC[C@@H]21	·	6%	·	·	-4%	3%[56.1 µM]
O=C(COc1ccccc1[N+](=O)[O-])N1CCN(CCc2ccccn2)CC1	·	-3%	-4%	-1%	4%	-3%
NC(Cc1cc(O)c(O)cc1O)C(=O)O (stereo not drawn)	·	5µM*	4%	-20%	6.3µM*	0.18µM*
CCCCn1c(NS(=O)(=O)c2ccc(C)cc2)c(C(=O)OCC)c2nc3ccccc3nc21	-7	?	-1%	-8%	?	3%
CC(=O)OC1C(O)C(C)OC(OC2C(OC(=O)C3CCC4C(C3)OC3(CC(OC(=O)/C=C/c5ccccc5)C(C)CO3)C43CO3)OC(C)C(O)C2OC(C)=O)C1O (stereo not drawn)	-98*	0.15µM*	4%	?	0.073µM*	·
Cc1ccc(C)c(NC(=O)CCNC(=O)N2C[C@H]3C[C@@H](C2)c2cccc(=O)n2C3)c1	11	9%	-44%	-14%	-1%	·
Cc1ccc(N2C(=O)NC(=O)/C(=C\c3cc(C)n(-c4sc5c(c4C#N)CCCC5)c3C)C2=O)cc1	-84*	?	-34%	?	?	8%
SMILES	IL-1B inflam inh	DT40 TDP1 CPT	HepG2 viability	TGFb SMAD3 inh	DT40 TDP1 no CPT	TDP1 block
CC1(C)[C@@H](O)C[C@H]2[C@](C)(O)[C@@H]3CC[C@H]4[C@@H](O)[C@@]3(C[C@@H](O)[C@@]21O)C[C@@]4(C)O	·	-2%	·	·	6%	10%
COc1nc(N)nc2c1ncn2[C@@H]1O[C@H](CO)[C@@H](O)[C@@H]1O	·	?	·	·	-26%	·
Cc1ccccc1-c1nc(CS(=O)CC(=O)N2CCC3(CC2)OCCO3)c(C)o1 (stereo not drawn)	9	-1%	-10%	0%	-1%	-11%
COC(=O)C(O)(c1ccc(NC(=S)NC(=O)c2ccc(Cl)cc2Cl)c(C)c1)C(F)(F)F (stereo not drawn)	-21	?	-61%	?	21µM*	5%
COc1ccc(NC(=O)CCn2cnc3onc(-c4ccc(F)cc4)c3c2=O)cc1OC	·	2.9µM*	-20%	?	2.9µM*	1%
CN1CCN(c2nc3ccccc3o2)CC1	39	14%	2%	-4%	-1%	3%
Cc1c(C(=O)N2CCC(Cc3ccccc3)CC2)sc2ncnc(N3CCC(C)CC3)c12	-2	21µM*	14%	-19%	?	-3%
CCN(CC)Cc1cc(Nc2ccnc3cc(Cl)ccc23)ccc1O	-77*!	16µM*!	-26%	-9%	23µM*!	16%[21 µM]
Cc1nc2cnc(N3CCNCC3)nc2n(C)c1=O	·	10%	·	·	-19%	·
O=C(NN=Cc1ccc(N(CCCl)CCCl)cc1)C(=O)c1c[nH]c2ccccc12	-9	21µM*	1%	5%	15µM*	·
CCOc1ccc(-c2cc(C(=O)N3CCC4(CC3)OCCO4)c3ccccc3n2)cc1	18	5.2µM*	14%	-1%	?	·
CCOP(=O)(OCC)C(NC(=O)c1ccccc1)=C(Cl)Cl	-25	-28%	14%	-1%	-3%	1%
COc1c(C)cc(C(=O)C2CCCN(Cc3cccc(C)n3)C2)cc1C (stereo not drawn)	19	?	-56%	?	21µM*	-4%
CC1=NCCc2c1[nH]c1cc(O)ccc21	6	?	0%	141%	27µM*!	23%[56.1 µM]
